Results: PubChem BioAssay AID1159580 (chemical genetic matrix, 2015)
The whole screen tested about 5,500 compounds, of which about 2,000 (36%) were called active. Roughly 18% stayed inconclusive and do not appear here. No stated cut-off is given here; in the data, active means normalized growth mostly below about 0.91 (no sharp cut-off); inconclusive means no clear call, values can overlap the other calls; inactive means mostly above about 0.92. The list shows a part of the results.

Test: chemical genetic growth profiling, strain panel (AID 1159580);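 further: tested at 20 µM; growth read once vehicle control cultures reached saturation at 30 °C; 1 = growth at the plate median or of vehicle wells; lower values mean less growth of the strain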
Conditions: growth OD

Measured: normalized growth

OC[C@@H]1CCCN2CCCC[C@H]12
inactive: S. cerevisiae deletion strains, locus YJR066W, strain TOR1, hits give low values 0.967 | S. cerevisiae deletion strains, locus YJR075W, strain HOC1, hits give low values 1.02 | S. cerevisiae deletion strains, locus YKL009W, strain mrt4, hits give low values 1.02 | S. cerevisiae deletion strains, locus YKL068W, hits give low values 1.01 | S. cerevisiae deletion strains, locus YKL085W, strain MDH1 (second series), hits give low values 1 | S. cerevisiae deletion strains, locus YKL085W, strain MDH1, hits give low values 1 | S. cerevisiae deletion strains, locus YKL160W, strain elf1, hits give low values 1.02 | S. cerevisiae deletion strains, locus YKR001C, strain vps1, hits give low values 1.01 | S. cerevisiae deletion strains, locus YKR026C, strain gcn3, hits give low values 1.06 | S. cerevisiae deletion strains, locus YKR091W, strain srl3, hits give low values 1.02 | S. cerevisiae deletion strains, locus YLL001W, strain dnm1, hits give low values 0.995 | S. cerevisiae deletion strains, locus YLL026W, hits give low values 1.03 | S. cerevisiae deletion strains, locus YLL041C, strain sdh2, hits give low values 1.01 | S. cerevisiae deletion strains, locus YLR027C, strain aat2, hits give low values 1.02 | S. cerevisiae deletion strains, locus YLR039C, strain RIC1, hits give low values 1.02 | S. cerevisiae deletion strains, locus YLR058C, strain SHM2, hits give low values 1.01 | S. cerevisiae deletion strains, locus YLR102C, strain apc9, hits give low values 1.01 | S. cerevisiae deletion strains, locus YLR113W, strain HOG1, hits give low values 1.01 | S. cerevisiae deletion strains, locus YLR221C, strain rsa3, hits give low values 1.02 | S. cerevisiae deletion strains, locus YLR258W, strain gsy2, hits give low values 1.04 | S. cerevisiae deletion strains, locus YLR262C, strain YPT6 (second series), hits give low values 1.04 | S. cerevisiae deletion strains, locus YLR262C, strain YPT6, hits give low values 1.06 | S. cerevisiae deletion strains, locus YLR268W, strain sec22, hits give low values 1.03 | S. cerevisiae deletion strains, locus YLR320W, strain mms22, hits give low values 0.99 | S. cerevisiae deletion strains, locus YLR330W, strain CHS5, hits give low values 0.98 | S. cerevisiae deletion strains, locus YLR342W, strain FKS1 (second series), hits give low values 0.977 | S. cerevisiae deletion strains, locus YLR342W, strain FKS1, hits give low values 1.03 | S. cerevisiae deletion strains, locus YLR357W, strain rsc2, hits give low values 1.02 | S. cerevisiae deletion strains, locus YLR370C, strain arc18, hits give low values 1.03 | S. cerevisiae deletion strains, locus YLR371W, strain rom2, hits give low values 1.01 | S. cerevisiae deletion strains, locus YLR384C, strain iki3, hits give low values 1.03 | S. cerevisiae deletion strains, locus YLR418C, strain cdc73, hits give low values 1.03 | S. cerevisiae deletion strains, locus YML016C, strain PPZ1, hits give low values 1 | S. cerevisiae deletion strains, locus YML032C, strain rad52, hits give low values 0.995 | S. cerevisiae deletion strains, locus YML120C, strain ndi1, hits give low values 1.03 | S. cerevisiae deletion strains, locus YML124C, strain tub3, hits give low values 1 | S. cerevisiae deletion strains, locus YMR058W, strain fet3, hits give low values 1.03 | S. cerevisiae deletion strains, locus YMR078C, strain ctf18, hits give low values 1.01 | S. cerevisiae deletion strains, locus YMR125W, strain sto1, hits give low values 1.05 | S. cerevisiae deletion strains, locus YMR129W, hits give low values 1.04 | S. cerevisiae deletion strains, locus YMR205C, strain PFK2, hits give low values 1.01 | S. cerevisiae deletion strains, locus YMR223W, strain ubp8, hits give low values 1 | S. cerevisiae deletion strains, locus YMR231W, strain pep5, hits give low values 1.04 | S. cerevisiae deletion strains, locus YMR263W, strain SAP30, hits give low values 0.999 | S. cerevisiae deletion strains, locus YMR307W, strain GAS1, hits give low values 1 | S. cerevisiae deletion strains, locus YNL067W, strain RPL9B, hits give low values 1 | S. cerevisiae deletion strains, locus YNL071W, strain lat1, hits give low values 1.03 | S. cerevisiae deletion strains, locus YNL183C, strain NPR1, hits give low values 0.964 | S. cerevisiae deletion strains, locus YNL209W, strain ssb2, hits give low values 1.02 | S. cerevisiae deletion strains, locus YNL233W, strain BNI4, hits give low values 1.01 | S. cerevisiae deletion strains, locus YNL248C, strain rpa49, hits give low values 1.03 | S. cerevisiae deletion strains, locus YNL250W, strain rad50, hits give low values 1.03 | S. cerevisiae deletion strains, locus YNL271C, strain bni1, hits give low values 1 | S. cerevisiae deletion strains, locus YNL298W, strain CLA4, hits give low values 1.01 | S. cerevisiae deletion strains, locus YNL307C, strain MCK1, hits give low values 1.03 | S. cerevisiae deletion strains, locus YNL322C, strain KRE1 (second series), hits give low values 1.04 | S. cerevisiae deletion strains, locus YNL322C, strain KRE1, hits give low values 1 | S. cerevisiae deletion strains, locus YNR049C, strain mso1, hits give low values 1.03 | S. cerevisiae deletion strains, locus YNR052C, strain pop2, hits give low values 1.01 | S. cerevisiae deletion strains, locus YOL006C, strain TOP1, hits give low values 1.06 | S. cerevisiae deletion strains, locus YOL012C, strain htz1 0.808 | S. cerevisiae deletion strains, locus YOL147C, strain pex11, hits give low values 1.02 | S. cerevisiae deletion strains, locus YOR001W, strain rrp6, hits give low values 1.02 | S. cerevisiae deletion strains, locus YOR061W, strain CKA2, hits give low values 1.01 | S. cerevisiae deletion strains, locus YOR069W, strain VPS5, hits give low values 1.01 | S. cerevisiae deletion strains, locus YOR070C, strain gyp1, hits give low values 1.04 | S. cerevisiae deletion strains, locus YOR080W, strain dia2, hits give low values 1.03 | S. cerevisiae deletion strains, locus YOR083W, strain WHI5, hits give low values 0.97 | S. cerevisiae deletion strains, locus YOR106W, strain vam3, hits give low values 1.05 | S. cerevisiae deletion strains, locus YOR136W, strain idh2, hits give low values 1.03 | S. cerevisiae deletion strains, locus YOR144C, strain elg1, hits give low values 1.01 | S. cerevisiae deletion strains, locus YOR184W, strain ser1, hits give low values 1.02 | S. cerevisiae deletion strains, locus YOR231W, strain MKK1, hits give low values 1.03 | S. cerevisiae deletion strains, locus YOR265W, strain rbl2, hits give low values 1.01 | S. cerevisiae deletion strains, locus YOR270C, strain vph1, hits give low values 1.14 | S. cerevisiae deletion strains, locus YOR290C, strain snf2, hits give low values 1.04 | S. cerevisiae deletion strains, locus YOR316C, strain cot1, hits give low values 1.01 | S. cerevisiae deletion strains, locus YPL051W, strain arl3, hits give low values 1.04 | S. cerevisiae deletion strains, locus YPL055C, strain LGE1, hits give low values 1.01 | S. cerevisiae deletion strains, locus YPL078C, strain atp4, hits give low values 1.04 | S. cerevisiae deletion strains, locus YPL106C, strain sse1, hits give low values 1.03 | S. cerevisiae deletion strains, locus YPL240C, strain hsp82, hits give low values 1.04 | S. cerevisiae deletion strains, locus YPL241C, strain CIN2, hits give low values 1 | S. cerevisiae deletion strains, locus YPL256C, strain CLN2, hits give low values 1.01 | S. cerevisiae deletion strains, locus YPR119W, strain clb2, hits give low values 1.02 | S. cerevisiae deletion strains, locus YPR141C, strain kar3, hits give low values 1.01 | S. cerevisiae deletion strains, locus YPR163C, strain tif3, hits give low values 1.01 | S. cerevisiae deletion strains, locus YPR167C, strain met16, hits give low values 1.01 | S. cerevisiae deletion strains, strain wtn01, hits give low values 1.03 | S. cerevisiae strains, strain wild type, hits give low values 0.979
